# Source: PubChem BioAssay (NCATS)
# Inconclusive results are not listed. Entries that show only a call come without a potency. Values without a mark were called inactive. Calls of active or inactive are those of the source. Calls follow the shape of the dose curve; as a rule, active = well fitted cell-killing curve with a large enough effect; inconclusive = small, poorly fitted or top-dose-only effect, or effect the other way; inactive = no such curve, though single readings can be large or run the other way. Non-standard residues stand in square brackets, D forms with d. Residues, ends and D or L forms follow the SMILES beside them. *: point of attachment. Sta = CC(C)C[C@H](N)[C@@H](O)CC(=O)O; Isovaleryl = CC(C)CC(=O)*
# Columns and labels:
# [1] = Quantitative High-Throughput drug screen in 47 multiple myeloma cell lines against the NCATS MIPE library collection: OCIMY1_PLB cell viability assay (AID 1918979); also: nearly all actives have a fitted effect of over 35% in size; also: potency is read from the fitted curve at half-maximal effect; as to viability: series mostly up to about 46 µM
# How it was run: (§1)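 Readout: median RLU from CellTiter-Glo after 5 min at room temperature. Preceding step was 48 h drug treatment of 500 cells/well at 37 °C, 5% CO2, with DMSO-only and media-only control wells.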
# [2] = Quantitative High-Throughput drug screen in 47 multiple myeloma cell lines against the NCATS MIPE library collection: MM1S_ATCC cell viability assay (AID 1918980); also: nearly all actives have a fitted effect of over 45% in size; also: potency is read from the fitted curve at half-maximal effect
# How it was run: as §1
# [3] = Quantitative High-Throughput drug screen in 47 multiple myeloma cell lines against the NCATS MIPE library collection: MM1R_ATCC cell viability assay (AID 1918981); also: nearly all actives have a fitted effect of over 35% in size; also: potency is read from the fitted curve at half-maximal effect
# How it was run: as §1
# [4] = Quantitative High-Throughput drug screen in 47 multiple myeloma cell lines against the NCATS MIPE library collection: OCIMY5_PLB cell viability assay (AID 1918988); also: nearly all actives have a fitted effect of over 65% in size; also: potency is read from the fitted curve at half-maximal effect
# How it was run: as §1
# [5] = Quantitative High-Throughput drug screen in 47 multiple myeloma cell lines against the NCATS MIPE library collection: SKMM1_PLB cell viability assay (AID 1919863); settings: SKMM1 myeloma viability, CellTiter-Glo ATP, 48 h; viability: active compounds read low; also: nearly all actives have a fitted effect of over 35% in size; also: potency is read from the fitted curve at half-maximal effect; as to viability: series mostly up to about 46 µM
# How it was run: as §1
# [6] = Quantitative High-Throughput drug screen in 47 multiple myeloma cell lines against the NCATS MIPE library collection: U266_ATCC cell viability assay (AID 1919864); also: nearly all actives have a fitted effect of over 35% in size; also: potency is read from the fitted curve at half-maximal effect
# How it was run: as §1
# [7] = Quantitative High-Throughput drug screen in 47 multiple myeloma cell lines against the NCATS MIPE library collection: XG1_PLB cell viability assay (AID 1919866); also: nearly all actives have a fitted effect of over 35% in size; also: potency is read from the fitted curve at half-maximal effect
# How it was run: as §1
# [8] = Quantitative High-Throughput drug screen in 47 multiple myeloma cell lines against the NCATS MIPE library collection: VP6_DJ cell viability assay (AID 1919867); also: nearly all actives have a fitted effect of over 40% in size; also: potency is read from the fitted curve at half-maximal effect
# How it was run: as §1
# [9] = Quantitative High-Throughput drug screen in 47 multiple myeloma cell lines against the NCATS MIPE library collection: PE2_PLB cell viability assay (AID 1919869); also: nearly all actives have a fitted effect of over 35% in size; also: potency is read from the fitted curve at half-maximal effect
# How it was run: as §1
# [10] = Quantitative High-Throughput drug screen in 47 multiple myeloma cell lines against the NCATS MIPE library collection: OPM2_DSMZ cell viability assay (AID 1919872); also: nearly all actives have a fitted effect of over 30% in size; also: potency is read from the fitted curve at half-maximal effect
# How it was run: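 qHTS of the MIPE 4.0 collection: 500 myeloma cells/well, 48 h drug exposure at 37C in 5% CO2, then CellTiter-Glo for 5 min at room temperature before luminescence reading.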
# [11] = Quantitative High-Throughput drug screen in 47 multiple myeloma cell lines against the NCATS MIPE library collection: OPM1_PLB cell viability assay (AID 1918989); also: nearly all actives have a fitted effect of over 40% in size; also: potency is read from the fitted curve at half-maximal effect
# How it was run: as §1
# [12] = Quantitative High-Throughput drug screen in 47 multiple myeloma cell lines against the NCATS MIPE library collection: UTMC2_PLB cell viability assay (AID 1919868); also: nearly all actives have a fitted effect of over 55% in size; also: potency is read from the fitted curve at half-maximal effect
# How it was run: as §1
# [13] = Quantitative High-Throughput drug screen in 47 multiple myeloma cell lines against the NCATS MIPE library collection: PCM6_Riken cell viability assay (AID 1919870); also: nearly all actives have a fitted effect of over 30% in size; also: potency is read from the fitted curve at half-maximal effect
# How it was run: as §1
# [14] = Quantitative High-Throughput drug screen in 47 multiple myeloma cell lines against the NCATS MIPE library collection: RPMI8226_ATCC cell viability assay (AID 1919871); also: nearly all actives have a fitted effect of over 30% in size; also: potency is read from the fitted curve at half-maximal effect
# How it was run: as §1
# [15] = Quantitative High-Throughput drug screen in 47 multiple myeloma cell lines against the NCATS MIPE library collection: LP1_DSMZ cell viability assay (AID 1918982); also: nearly all actives have a fitted effect of over 35% in size; also: potency is read from the fitted curve at half-maximal effect
# How it was run: as §1
# [16] = Quantitative High-Throughput drug screen in 47 multiple myeloma cell lines against the NCATS MIPE library collection: KMS28PE_JCRB cell viability assay (AID 1918983); also: nearly all actives have a fitted effect of over 35% in size; also: potency is read from the fitted curve at half-maximal effect
# How it was run: as §1
# [17] = Quantitative High-Throughput drug screen in 47 multiple myeloma cell lines against the NCATS MIPE library collection: OCIMY7_PLB cell viability assay (AID 1918987); also: nearly all actives have a fitted effect of over 65% in size; also: potency is read from the fitted curve at half-maximal effect
# How it was run: as §1
# [18] = Quantitative High-Throughput drug screen in 47 multiple myeloma cell lines against the NCATS MIPE library collection: L363_DSMZ cell viability assay (AID 1918984); also: nearly all actives have a fitted effect of over 40% in size; also: potency is read from the fitted curve at half-maximal effect
# How it was run: as §1
# [19] = Quantitative High-Throughput drug screen in 47 multiple myeloma cell lines against the NCATS MIPE library collection: XG6_PLB cell viability assay (AID 1919865); also: nearly all actives have a fitted effect of over 40% in size; also: potency is read from the fitted curve at half-maximal effect
# How it was run: as §1
# [20] = Quantitative High-Throughput drug screen in 47 multiple myeloma cell lines against the NCATS MIPE library collection: KMS34_JCRB cell viability assay (AID 1918985); also: nearly all actives have a fitted effect of over 40% in size
# How it was run: as §1
smiles,measurement,setting,value
CC1(C)CCC(C)(C)c2cc(NC(=O)c3ccc(C(=O)O)cc3)ccc21,Potency,[1],inactive
same,Potency,[2],16.6 µM (active)
same,Potency,[3],13.2 µM (active)
same,Potency,[4],1.66 µM (active)
same,Potency,[5],14.8 µM (active)
same,Potency,[6],inactive
same,Potency,[7],3.72 µM (active)
same,Potency,[8],18.7 µM (active)
same,Potency,[9],20.9 µM (active)
same,Potency,[10],inactive
Cc1nc(-c2ccc(OCC(C)C)c(C#N)c2)sc1C(=O)O,Potency,[1],inactive
same,Potency,[2],inactive
same,Potency,[11],inactive
same,viability,[5],114%
same,Potency,[6],inactive
same,Potency,[12],inactive
same,Potency,[9],inactive
same,Potency,[13],inactive
same,Potency,[14],inactive
same,Potency,[10],inactive
Nc1ccc(S(N)(=O)=O)cc1,Potency,[1],inactive
same,Potency,[2],inactive
same,Potency,[3],inactive
same,Potency,[15],inactive
same,Potency,[16],inactive
same,Potency,[17],inactive
same,Potency,[4],inactive
same,viability,[5],120%
same,Potency,[6],inactive
same,Potency,[7],inactive
same,Potency,[12],inactive
same,Potency,[9],inactive
same,Potency,[14],inactive
same,Potency,[10],inactive
C[C@H](Cc1ccc(O)c(O)c1)[C@@H](C)Cc1ccc(O)c(O)c1,Potency,[1],18.7 µM (active)
same,Potency,[2],20.9 µM (active)
same,Potency,[3],20.9 µM (active)
same,Potency,[15],18.7 µM (active)
same,Potency,[18],6.62 µM (active)
same,Potency,[4],16.6 µM (active)
same,Potency,[11],26.4 µM (active)
same,Potency,[5],18.7 µM (active)
same,Potency,[6],16.6 µM (active)
same,Potency,[19],11.8 µM (active)
same,Potency,[7],20.9 µM (active)
same,Potency,[8],16.6 µM (active)
same,Potency,[9],11.8 µM (active)
same,Potency,[13],18.7 µM (active)
same,Potency,[14],10.5 µM (active)
same,Potency,[10],18.7 µM (active)
CS(=O)(=O)OCCCCOS(C)(=O)=O,Potency,[1],inactive
same,Potency,[2],inactive
same,Potency,[3],3.72 µM (active)
same,Potency,[20],inactive
same,Potency,[17],inactive
same,Potency,[4],5.9 µM (active)
same,Potency,[19],inactive
same,Potency,[7],inactive
same,Potency,[9],inactive
same,Potency,[10],inactive
C[C@@H](c1ncncc1F)[C@](O)(Cn1cncn1)c1ccc(F)cc1F,Potency,[1],inactive
same,Potency,[2],inactive
same,Potency,[3],inactive
same,Potency,[15],inactive
same,Potency,[20],inactive
same,Potency,[4],inactive
same,Potency,[19],5.26 µM (active)
same,Potency,[9],inactive
same,Potency,[13],1.66 µM (active)
same,Potency,[10],inactive
CCN(CC)CCOc1ccc(Cc2ccccc2)cc1,Potency,[1],inactive
same,Potency,[2],23.5 µM (active)
same,Potency,[15],14.8 µM (active)
same,Potency,[16],20.9 µM (active)
same,Potency,[17],inactive
same,Potency,[4],11.8 µM (active)
same,Potency,[6],20.9 µM (active)
same,Potency,[19],inactive
same,Potency,[7],inactive
same,Potency,[12],inactive
same,Potency,[9],inactive
same,Potency,[10],inactive
COc1c(O)cc2c(c1O)[C@@H]1O[C@H](CO)[C@@H](O)[C@H](O)[C@H]1OC2=O,Potency,[1],inactive
same,Potency,[2],inactive
same,Potency,[3],inactive
same,Potency,[15],inactive
same,Potency,[18],inactive
same,Potency,[17],inactive
same,Potency,[4],inactive
same,Potency,[6],inactive
same,Potency,[8],inactive
same,Potency,[9],inactive
same,Potency,[13],inactive
same,Potency,[14],inactive
COC(=O)C1=C(C)NC(C)=C(C(=O)OC(C)C)C1c1cccc2nonc12 (centres undefined),Potency,[1],inactive
same,Potency,[2],2.35 µM (active)
same,Potency,[3],inactive
same,Potency,[15],inactive
same,Potency,[17],6.62 µM (active)
same,Potency,[4],inactive
same,Potency,[6],3.72 µM (active)
same,Potency,[7],11.8 µM (active)
same,Potency,[8],26.4 µM (active)
same,Potency,[9],20.9 µM (active)
same,Potency,[13],26.4 µM (active)
same,Potency,[10],inactive
N[C@@H](Cc1cc(I)c(Oc2cc(I)c(O)c(I)c2)c(I)c1)C(=O)O,Potency,[1],inactive
same,Potency,[2],inactive
same,Potency,[3],inactive
same,Potency,[18],inactive
same,Potency,[17],inactive
same,viability,[5],121%
same,Potency,[6],inactive
same,Potency,[7],inactive
same,Potency,[8],inactive
same,Potency,[9],inactive
same,Potency,[13],inactive
same,Potency,[14],inactive
same,Potency,[10],inactive
CC(=O)NC[C@H]1CN(c2ccc(N3CCOCC3)c(F)c2)C(=O)O1,Potency,[1],inactive
same,Potency,[2],8.33 µM (active)
same,Potency,[3],inactive
same,Potency,[16],inactive
same,Potency,[20],inactive
same,Potency,[5],3.72 µM (active)
same,Potency,[6],inactive
same,Potency,[19],inactive
same,Potency,[7],inactive
same,Potency,[8],inactive
same,Potency,[12],inactive
same,Potency,[9],inactive
same,Potency,[13],inactive
same,Potency,[10],inactive
CN(c1nccc(=O)[nH]1)C1CCN(c2nc3ccccc3n2Cc2ccc(F)cc2)CC1,Potency,[1],inactive
same,Potency,[2],11.8 µM (active)
same,Potency,[15],inactive
same,Potency,[16],inactive
same,Potency,[18],inactive
same,Potency,[20],inactive
same,Potency,[11],26.4 µM (active)
same,viability,[5],125%
same,Potency,[6],11.8 µM (active)
same,Potency,[19],18.7 µM (active)
same,Potency,[7],18.7 µM (active)
same,Potency,[8],23.5 µM (active)
same,Potency,[12],16.6 µM (active)
same,Potency,[14],inactive
same,Potency,[10],inactive
Cc1cccc(-c2[nH]ncc2-c2ccc3ncccc3n2)n1,Potency,[1],inactive
same,Potency,[2],14.8 µM (active)
same,Potency,[16],inactive
same,Potency,[18],inactive
same,viability,[5],121%
same,Potency,[6],inactive
same,Potency,[19],inactive
same,Potency,[8],inactive
same,Potency,[14],inactive
same,Potency,[10],inactive
COC(=O)N[C@H](C(=O)N[C@@H](Cc1ccccc1)[C@@H](O)CN(Cc1ccc(-c2ccccn2)cc1)NC(=O)[C@@H](NC(=O)OC)C(C)(C)C)C(C)(C)C,Potency,[1],inactive
same,Potency,[2],inactive
same,Potency,[18],inactive
same,Potency,[11],inactive
same,Potency,[6],inactive
same,Potency,[8],20.9 µM (active)
same,Potency,[9],inactive
same,Potency,[13],9.35 µM (active)
same,Potency,[14],inactive
same,Potency,[10],inactive
NNc1nncc2ccccc12,Potency,[1],inactive
same,Potency,[2],inactive
same,Potency,[3],inactive
same,Potency,[15],inactive
same,Potency,[16],inactive
same,Potency,[18],inactive
same,Potency,[20],inactive
same,Potency,[17],inactive
same,viability,[5],116%
same,Potency,[6],inactive
same,Potency,[19],inactive
same,Potency,[7],inactive
same,Potency,[9],inactive
same,Potency,[13],inactive
same,Potency,[14],inactive
same,Potency,[10],inactive
CC(C)CC(=O)N[C@H](C(=O)N[C@H](C(=O)N[C@@H](CC(C)C)[C@@H](O)CC(=O)N[C@@H](C)C(=O)N[C@@H](CC(C)C)[C@@H](O)CC(=O)O)C(C)C)C(C)C (Isovaleryl-VV[Sta]A[Sta]-OH),Potency,[1],inactive
same,Potency,[3],inactive
same,Potency,[15],inactive
same,Potency,[16],inactive
same,Potency,[18],inactive
same,Potency,[17],inactive
same,Potency,[11],inactive
same,Potency,[7],16.6 µM (active)
same,Potency,[9],inactive
same,Potency,[10],inactive
